High-throughput results from PubChem.
PTHR1 ag – qHTS for PTHR1 Agonists: Primary Screen; 410,000 tested, 0.075% active; Parathyroid hormone/parathyroid hormone-related peptide receptor (Homo sapiens), Q03431; HEK293 GP2 PTHR1 cells, GloSensor cAMP luminescence, 1 h; AID 743266, 2014; Potency, µM (top dose mostly 115 µM), without a hit: at the top dose activation, most hits filed as activators; note: potency is the fitted concentration of half-maximal effect; nearly all actives have a fitted effect of over 55% in size
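HEK-293-derived GP2 cells expressing PTHR1 and a GloSensor cAMP reporter, 3,000/well, plated overnight, given luciferin plus IBMX (each 0.5 mM as added) for 1 h at 37 °C, then compound for 1 h at 37 °C. Luminescence was read after 15 min at room temperature.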
GLP1R cytotox – qHTS of GLP-1 Receptor Inverse Agonists: Cytotox Screen; HEK293 cAMP-luciferase reporter cells, luminescence, 24 h; Potency, µM (titrated, usually from 38.3 µM), for inactives: at the top dose activity change, negative = inhibition, usual class: inhibitors; AID 624418, 2012; 410,000 tested, 0.13% active;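 note: loss of luciferase light is scored as toxicity; potency is the fitted concentration of half-maximal effect; % is set by controls: 0 for no effect and ±100 for the full control effect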
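A 23 nL compound transfer followed 12 hours of cell culture at 37 deg C; exposure then lasted 24 hr. Luciferase assay detection reagent was dispensed and plates read for luminescence after a 12 min room-temperature wait.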
GLP-1R agonist – qHTS of GLP-1 Receptor Agonists | Glucagon-like peptide 1 receptor (Homo sapiens), P43220 | HEK293 GLP-1R CRE-luciferase, luminescence, 4-6 h; cells express a hypersensitive GLP-1R form | Potency, µM (titrated, usually from 45.6 µM), for the others: at the highest dose activation, usual class: activators | 380,000 tested, 0.007% active | AID 624172, 2012; note: potency is the fitted concentration of half-maximal effect; % of control where 0% means no effect
Target sequence (P43220 whole entry, looked up): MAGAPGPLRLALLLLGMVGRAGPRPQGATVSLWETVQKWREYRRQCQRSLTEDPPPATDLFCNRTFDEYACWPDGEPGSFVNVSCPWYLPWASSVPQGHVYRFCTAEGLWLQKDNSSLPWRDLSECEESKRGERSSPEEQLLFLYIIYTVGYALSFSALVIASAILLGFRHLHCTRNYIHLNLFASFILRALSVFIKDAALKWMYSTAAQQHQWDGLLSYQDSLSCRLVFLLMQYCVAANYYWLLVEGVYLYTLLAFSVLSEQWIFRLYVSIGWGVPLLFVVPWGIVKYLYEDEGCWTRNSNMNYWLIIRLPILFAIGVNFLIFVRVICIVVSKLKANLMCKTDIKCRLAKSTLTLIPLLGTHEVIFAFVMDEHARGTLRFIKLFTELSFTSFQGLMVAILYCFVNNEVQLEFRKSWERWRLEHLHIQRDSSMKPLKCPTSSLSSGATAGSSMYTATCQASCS
TSHR antag – Antagonists of the Thyroid Stimulating Hormone Receptor: HTS campaign | TSHR-expressing cells, TSH-stimulated cAMP HTRF, 2 h; hits give low values | activity change, negative = inhibition, % at 11.5 µM | AID 504810, 2011 | 330,000 tested, 0.2% active;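 active = activity change below a set negative limit, meaning inhibition stronger than a set level, cut at about -70% in these data; inconclusive = activity change between two set negative limits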; note: % is set by controls: 0 for no effect and ±100 for the full control effect
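Read-out is FRET at 665 nm (cryptate excitation 337 nm) from a cryptate-tagged anti-cAMP antibody, competed by cell cAMP against cAMP-d2. Compounds are tested on freshly harvested TSHR cells challenged with 4nM TSH (EC80) for 2 hours at 37 deg C.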
GLP1R inv ag – qHTS of GLP-1 Receptor Inverse Agonists (Inhibition Mode) | Glucagon-like peptide 1 receptor (Homo sapiens), P43220 | HEK293 GLP-1R CRE-luciferase, luminescence, 24 h; GLP-1R form is constitutively active | Potency, µM (series often up to 38.3 µM), for inactives: at the highest dose activity change, negative = inhibition, actives largely listed as inhibitors | 410,000 tested, 1.6% active | AID 624417, 2012; note: potency is the fitted concentration of half-maximal effect; % is set by controls: 0 for no effect and ±100 for the full control effect; nearly all actives have a fitted effect of over 55% in size
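Stable HEK293 clone (constitutively active GLP-1R + cAMP-response luciferase); 200 cells/uL plated, 12 h pre-culture, compound 24 hr, 37 deg C/5% CO2; detection reagent 12 min RT; luminescence.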
Starred values were filed as active, the others as inactive; i = inactive; ? = inconclusive; · = no result given; [ ] = remark or other dose. A selection: hits, their analogues and other compounds. The true share with any hit is near 1.8%. Unless noted, calls come from the whole dose curve; as a rule, active = well fitted curve in the direction sought with a large enough effect; inconclusive = small, poorly fitted or top-dose-only effect, or another doubt; inactive = no such curve, though single readings can be large; an effect the other way counts as inactive or inconclusive.

SMILES	PTHR1 ag	GLP1R cytotox	GLP-1R agonist	TSHR antag	GLP1R inv ag
N/C(=N\OC(=O)c1cccc(Cl)c1)c1ccccn1	-35%	?	-2%	-5	?
CCOC(=O)c1ccc(NC(=O)C2(c3ccc(OC)cc3)CCCC2)cc1	-25%[57.5 µM]	-16%	2%	-23	5µM*
CCOC(=O)C1(CCOc2ccccc2)CCN(Cc2cccc(OC)c2)CC1	i	4%	12%	·	11µM*
Clc1cc2cccnc2c2ncccc12	-92%	?	-2%	-27	4.5µM*
COc1cccc(C2CNC3(CCCC(C)C3)c3[nH]c4ccccc4c32)c1OC (centres undefined)	-42%	?	-1%	-1	?
CCN(CCCNC(=O)c1nn(-c2ccc(C)cc2)c(=O)c2c1c1ccccc1n2C)c1ccccc1	-19%	-1%	·	·	13%
COc1ccc(NC(=O)CN(C)C(=O)c2cccc(S(=O)(=O)N3CC4(C)CC3CC(C)(C)C4)c2)cc1 (centres undefined)	-25%	-22%	21%	5	11µM*
Cc1ccc(/C=C/c2nc3ccccc3[nH]2)cc1	-21%	-9%	·	·	2.5µM*
Cc1ccc(NC(=O)CSc2ccccc2)cc1S(=O)(=O)N1CCOCC1	-19%	5%	4%	-13	-12%
Cc1cc(C)cc(-n2c(C)nc3cc(C(=O)NCc4ccccc4Cl)ccc32)c1	i	?	·	·	11µM*
Cc1ccc(-n2cc(-c3ccccc3)c3c(N4CCOCC4)ncnc32)cc1	-11%	-17%	7%	-11	3.5µM*
CCN(CC)c1nc2ccccc2n(Cc2cccc(OC)c2)c1=O	-16%	7%	18%	-1	3.5µM*
O=C(CN1CCCCC1)Nc1ccc(S(=O)(=O)N2CCCCCC2)cc1	i	13%	0%	-5	-11%
CCNC(=O)c1c(NC(=O)Cc2coc3cc(C)cc(C)c23)sc2c1CCCC2	?	2%	·	·	1%
N#Cc1ccc(NC(=O)Cn2cnc([N+](=O)[O-])c2)cc1	i	-2%	6%	-2	-10%
CCOCN(C(=O)CSc1nc2ccccc2[nH]1)c1c(C)cccc1CC	-9%	-2%	-4%	·	?
O=C(Nc1cccc(NC(=O)c2cc([N+](=O)[O-])ccc2Cl)n1)c1cc([N+](=O)[O-])ccc1Cl	-20%	?	18%	·	4µM*
CC(C)Oc1ccccc1C1Nc2ccccc2C(=O)N1c1ccc2c(c1)OCCO2 (centres undefined)	-18%[57.5 µM]	23%	-9%	25	10µM*
CCCCCCCCCCCCCCCCn1cc[n+](CC(C)=O)c1	-21%	?	-1%	1	4.5µM*
CCOC(=O)N1CCN(CC(=O)Nc2sc(CC)cc2C(=O)c2ccc(OC)cc2)CC1	-22%	-26%	18%	1	5.6µM*
Cc1noc(C)c1C(=O)OCC(=O)c1c[nH]c2ccccc12	-10%	-16%	11%	-11	5%
CCc1ccc(C(=O)NNc2cc(Cl)cc(Cl)c2)cc1	-19%	-24%	-1%	-2	1µM*
CCOC(=O)c1c(NC(=O)CNC2CCCCC2)sc(C)c1C	-17%	27%	20%	27	4µM*
CCc1ccccc1NC(=O)CSC1=Nc2ccccc2C2=NC(Cc3ccccc3)C(=O)N12 (centres undefined)	i	2%	·	·	-2%
